# USP10 inh: blocks human USP10 ubiquitin-rhodamine cleavage; Q14694; purified USP10, Ub-rhodamine fluorescence, 60 min; inhibition, % at 20 µM; 47,000 compounds, 1.1% hits; AID 1645856
# USP28 inh: inhibitors of human USP28 deubiquitinase; purified USP28, Ub-rhodamine cleavage fluorescence, 30 min; inhibition, % at 25 µM; 47,000 compounds, 3% hits
# USP8 block: blocks human USP8 ubiquitin-rhodamine cleavage | purified USP8, Ub-rhodamine cleavage fluorescence, 30 min | inhibition, % at 20 µM | 47,000 compounds, 4.2% hits | AID 1645853
# USP7 inh: inhibitors of human USP7 deubiquitinase; Q93009; AID 1645854; purified USP7, Ub-rhodamine cleavage fluorescence; inhibition, % at 20 µM; 47,000 compounds, 0.3% hits
# USP17 inh: human USP17-like deubiquitinase inhibition | A8MUK1 | purified USP17, Ub-rhodamine cleavage fluorescence, 3 h | inhibition, % at 50 µM | 47,000 compounds, 6.5% hits | AID 1645855
# USP30 inh: blocks human USP30 ubiquitin-rhodamine cleavage; purified USP30, Ub-rhodamine cleavage fluorescence; inhibition, % at 25 µM; 47,000 compounds, 5.3% hits; AID 1645860
# Hits are given with their value; n = inactive; x = not tested or not shown. Rows were chosen to be rich in hits. Some 13% of all compounds tested hit in one or more screens of this group. No stated cut-off is given here; in the data, active means inhibition above about 30%; inactive means the rest.
SMILES,USP10 inh,USP28 inh,USP8 block,USP7 inh,USP17 inh,USP30 inh
COc1ccc(CC(=O)N2CCC(Nc3cccnc3)C2)cc1 (centres undefined),n,n,n,n,42,n
CC(C)N1C(=O)C2COCCN2C(=O)c2cc3c(cc21)OCO3 (centres undefined),n,x,n,n,37,x
O=C(Nc1ccc(Cl)c(Cl)c1)c1cccc(N2CCCCS2(=O)=O)c1,n,34,n,n,n,n
Cc1nc2ccccc2n1CC(=O)N1CC=C(n2c(C)nc(=O)c3ccccc32)CC1,n,n,n,n,n,n
CN1C(=O)OC2(CCN(C(=O)c3ccccc3)CC2)c2ccccc21,n,n,n,n,n,n
CS(=O)(=O)c1ccc(Cl)c(NC(=O)COC(=O)c2ccc3[nH]c4c(c3c2)CCCC4)c1,n,n,n,n,x,35
Cc1ccc(N2CC(C(=O)N3CCC(c4noc(-c5ccccc5)n4)CC3)CC2=O)cc1C (centres undefined),n,n,n,n,n,n
Cc1ccc2c(c1)N(Cc1nc(-c3ccc(F)cc3)no1)C(=O)CO2,n,51.1,n,n,n,n
O=C1C2=C(C(c3ccccc3)=NCCN2)C(c2cccc(F)c2)N1c1ccccc1 (centres undefined),n,n,n,n,n,32
COCCn1c(=S)[nH]c2cc(C(=O)NCCSCc3ccccc3)ccc2c1=O,n,n,n,n,n,71
CC1CCC(NC(=O)c2ccc3c(=O)n(CCc4ccccc4)c(=O)[nH]c3c2)CC1 (centres undefined),n,n,n,n,n,n
Cc1cccc(N2C[C@@H](O)[C@H](NC(=O)c3ccccn3)C2)n1,n,n,n,n,n,n
COc1cccc(-n2c(=O)c(C(=O)NCc3ccccc3)c(O)c3cccnc32)c1,n,n,80,n,n,n
CCc1ccccc1Nc1nc2ccc(C)cc2nc1-n1nc(C)cc1C,n,n,n,n,n,n
CCOC(=O)Cc1cc(O)cc(O)c1C(=O)CCCCCC(C)O (centres undefined),n,n,n,n,n,n
Cc1cc(OCC(=O)Nc2ccccc2C)nc(N2CCCCCC2)n1,n,n,n,n,n,36
O=C1Nc2ccc(S(=O)(=O)NCCCCCCNS(=O)(=O)c3ccc4c5c(cccc35)C(=O)N4)c3cccc1c23,n,37.9,n,n,n,n
CC1CCN(C(=O)C2CCC3(CC2)CNC(=O)c2cc(Cl)ccc2O3)CC1 (centres undefined),n,n,n,n,n,n
O=C(Cn1ccc2c(Cl)cccc21)NC1CCN(Cc2ccccc2)CC1,n,n,n,n,n,n
Cc1ccnc(SCc2cc(=O)n3[nH]c(C)c(-c4ccccc4)c3n2)n1,n,n,n,n,n,n
CC(=O)c1ccc(NC(=O)C2CC(=O)Nc3nc(SCc4ccccc4)nn32)cc1 (centres undefined),30,n,n,n,n,n
O=C(NC1CCCC1)c1cccc(-c2cnc(NC3CCCCC3)nc2)c1,n,n,n,n,x,n
CC1=C(C(=O)OC2CCCC2)C(c2ccc(Cl)c([N+](=O)[O-])c2)CC(=O)N1 (centres undefined),n,n,n,n,n,n
O=C1CN(Cc2cccc(F)c2)S(=O)(=O)c2ccccc2N1Cc1ccccc1F,n,n,n,n,n,30.7
COc1ccc(-c2cnc([C@@H]3COCCN3Cc3cnc[nH]3)[nH]2)cc1,n,n,n,n,n,n
SMILES,USP10 inh,USP28 inh,USP8 block,USP7 inh,USP17 inh,USP30 inh
COc1ccccc1N(C)S(=O)(=O)c1ccc(C(=O)NCCc2ccc(F)cc2)cc1,n,n,n,n,n,n
Clc1cccc(-n2cc(-c3noc(-c4ccncc4)n3)nn2)c1,n,n,n,n,n,n
CCOc1ccccc1N(C(=O)CCCC(=O)Nc1ccccn1)C(C(=O)NC1CCCC1)c1ccc(Cl)cc1 (centres undefined),n,n,n,n,n,n
O=C(NCc1ccc2c(c1)OCO2)c1cc2c(s1)CCC2,47,44,79,n,48,n
Cc1ccc(NC2=NC(C(=O)Nc3ccccc3Cl)CC(=O)N2)cc1 (centres undefined),n,n,n,n,n,n
COc1ccc(C(=O)N(Cc2ccc(C)cc2)Cc2ccco2)cc1,n,n,n,n,32.6,34.3
COc1ccc(-c2cc(N3CCC(NC(=O)c4ccccc4)C3)n[nH]2)cc1 (centres undefined),n,n,n,n,55.9,n
COCCn1ccc2nc(C)c(C(=O)Nc3ccc4c(c3)OCO4)cc2c1=O,n,n,74.8,n,n,n
Cc1nn(-c2ccccc2)cc1-c1noc(C(=O)N2CCCC2)n1,n,n,n,n,n,n
O=C(c1cccc2ncccc12)N1CCN(c2ccnc3cc(Cl)ccc23)CC1,n,n,47.9,n,n,n
O=C(CCCCCn1c(=O)c2sccc2n(CC(=O)c2ccc(F)cc2)c1=O)NCc1ccccc1Cl,n,n,44.9,n,n,38.6
COc1cc2c(cc1OC)C(COc1ccc(F)cc1)N(C(=O)c1cccc3ccccc13)CC2 (centres undefined),n,n,n,n,n,n
CCC(C)C1OC(=O)C(CCC(=O)O)N(C)C(=O)C(C(C)C)NC(=O)C2CCCCN2C(=O)[C@H]([C@H](C)CC)NC(=O)C(CCC(=O)O)N(C)C(=O)C(C(C)C)N(C)C(=O)CNC(=O)C2CCCN2C(=O)C(Cc2ccccc2)NC1=O (some centres undefined),n,n,n,n,n,n
O=c1c(S(=O)(=O)N2CCCC2)cccn1Cc1ccccc1,n,n,n,n,n,n
Cc1c(C(=O)NC2CC2)nnn1-c1cccc2c1CCN(C(=O)NC(C)C)C2,n,n,n,n,n,n
COc1ccccc1Nc1ncc(C(=O)N2CCN(c3cccc(C)c3C)CC2)c2ccccc12,n,n,n,n,n,n
O=C1CC(c2noc(C3(c4ccccc4)CC3)n2)CN1c1ccccc1 (centres undefined),n,n,n,n,n,n
Cc1cnc(NC(=O)c2cc3cc(Cl)ccc3o2)s1,n,n,46.1,n,n,n
COc1cccc(-c2noc(-c3occc3Br)n2)c1,n,n,n,n,40,n
Cc1ccc(C)c(CSc2nnc(C3CCCN3)o2)c1 (centres undefined),n,n,n,n,x,n
CCc1nc2c(c(=O)c3ccccc3n2C)c(=O)n1-c1ccc(C)cc1,n,x,31,n,49,x
COc1ccc2cc(C(=O)NCc3ccccn3)[nH]c2c1,n,n,n,n,n,n
O=C(Nc1cc(F)ccc1F)c1cc(-c2cccnc2)n[nH]1,n,x,n,n,56.7,x
Cc1cccc(OCCn2c(NC(=O)c3ccc(Cl)cc3)nc3ccccc32)c1,n,n,66,n,n,n
O=C(c1cc(-c2ccc(F)cc2)n[nH]1)N1CCN(c2ccc(N3CCOCC3)nn2)CC1,n,n,n,n,n,n
O=C(Nc1cc2c3c(c1)CC(=O)N3CCC2)c1ccc([N+](=O)[O-])cc1,n,n,n,n,n,n
COc1ccccc1-c1nc(-c2cn(-c3ccccc3)nn2)no1,n,n,n,n,n,n

# Screening data deposited in PubChem by Buhrlage Lab, Dana-Farber Cancer Institute and Novartis Institutes for BioMedical Research (Cambridge, Mass).
